In the library only some 5.7% were active in any assay of this set; here they are far more common.
AHR activator: AHR activators, primary screen, cell-based, luminescence, luciferase reporter, human | activation, % at 5 µM | 320,000 compounds, 2.5% hits | AID 2796, 2010 | AHR-responsive luciferase reporter cells; in the data active = activation above about 47%;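 also: 0% = vehicle wells and 100% = reference agonist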
ssDAF-12 act: S. stercoralis DAF-12 nuclear receptor activators, primary screen, cell-based, luminescence, HEK293, GRIP1 co-expression, lit1-tk-luc | Nuclear hormone receptor DAF-12 (Strongyloides stercoralis) | HEK293 ssDAF-12/GRIP1 lit1-tk-luc reporter; % of 3 µM dafachronic acid response | activation, % at 6.8 µM | 370,000 compounds, 1% hits | AID 652126, 2013;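 active = activation above the mean over all tested compounds plus 3 SD, cut at about 0.9% in these data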;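 also: 0% = DMSO-only wells and 100% = 3 µM delta7-dafachronic acid wells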
hgDAF12 agonist: H. glycines DAF-12 receptor agonists, primary screen, cell-based, luminescence, HEK293, GAL4 fusion, UAS-luciferase; Nuclear hormone receptor DAF-12 (Heterodera glycines), GAL4 fusion; HEK293 GAL4-hgDAF12 UAS-luciferase reporter, agonist luminescence; normalized to butyrate control; activation, % at 6.8 µM; 370,000 compounds, 1.8% hits; AID 687014, 2013;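 active = activation above a cutoff set at the mean of all screened compounds plus 3 SD, cut at about 10% in these data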;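 also: 0% = DMSO wells and 100% = sodium butyrate wells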
DAX1 inh-1: DAX1 (NR0B1) inhibitors, primary screen, cell-based, HEK293, Gal4-DAX1, luciferase luminescence. Nuclear receptor subfamily 0 group B member 1 (Homo sapiens), P51843. HEK293 Gal4-DAX1 luciferase reporter. 340,000 compounds, 0.99% hits. inhibition, % at 6.75 µM;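 active = inhibition above the mean over all tested compounds plus 3 SD, cut at about 4.2% in these data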;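 also: 0% = DAX1-transfected cells with DMSO and 100% = empty-vector control cells with DMSO; inhibition shows as a rise in luminescence from relieved DAX1 repression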
Target sequence (P51843 207-470 limits assumed): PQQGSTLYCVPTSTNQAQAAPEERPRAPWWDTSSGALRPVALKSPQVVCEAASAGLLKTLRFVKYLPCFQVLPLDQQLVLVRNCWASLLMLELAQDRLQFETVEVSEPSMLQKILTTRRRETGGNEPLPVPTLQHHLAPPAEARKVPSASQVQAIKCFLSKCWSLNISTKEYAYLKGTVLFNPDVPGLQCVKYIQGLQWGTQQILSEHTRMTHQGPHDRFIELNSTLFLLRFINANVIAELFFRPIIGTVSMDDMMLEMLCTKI
DAX1 inh-2: DAX1 (NR0B1) inhibitors on StAR promoter, primary screen, cell-based, luminescence, SF-1 (NR5A1), full-length DAX-1. inhibition, % at 6.8 µM. HEK293T StAR-luciferase reporter, SF-1/DAX-1 repression relief. 370,000 compounds, 1.1% hits. AID 652010, 2013;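 active = inhibition above the mean over all tested compounds plus 3 SD, cut at about 3.6% in these data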;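 also: 0% = DAX-1 cells with DMSO and 100% = cells lacking DAX-1 with DMSO; higher inhibition means more luminescence from relief of DAX-1 repression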
hcDAF-12 act: H. contortus DAF-12 nuclear receptor activators, primary screen, cell-based, luminescence, HEK293, lit1-tk-luc reporter. activation, % at 6.8 µM. 370,000 compounds, 1.4% hits. HEK293 hcDAF-12 lit1-tk-luc reporter; 0% DMSO, 100% Δ7-dafachronic acid;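 active = activation above the mean of all tested compounds plus 3 SD, cut at about 5.5% in these data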;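 also: 100% = response to 3 µM Δ7-dafachronic acid high control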
* = called active by the depositor.

Cc1cc(C)cc(Nc2nc3ccccc3c(=O)[nH]2)c1 was read as AHR activator 76.8*, ssDAF-12 act -0.9, hgDAF12 agonist 6.1, DAX1 inh-1 2.8, DAX1 inh-2 0.1 and hcDAF-12 act 0.9.
Screening CC(C)c1ccc(Nc2nnc(SCC(=O)NCC3CCCO3)s2)cc1 (stereo not drawn) returned AHR activator 9.9, ssDAF-12 act -0.8, hgDAF12 agonist 11.9*, DAX1 inh-1 0.7, DAX1 inh-2 1.5 and hcDAF-12 act 0.3.
c1ccc2c(N3CCCCC3)nc(N3CCCCC3)nc2c1 was read as AHR activator 8.8, ssDAF-12 act -0.7, hgDAF12 agonist 1.8, DAX1 inh-1 0.0, DAX1 inh-2 -1.0 and hcDAF-12 act -0.6.
`Cc1ccc(S(=O)(=O)Oc2cccc(N3C(=O)C4CC=CCC4C3=O)c2)cc1` (stereo not drawn) gave AHR activator -2.3, ssDAF-12 act -1.8, hgDAF12 agonist 0.3, DAX1 inh-1 8.0*, DAX1 inh-2 -0.1 and hcDAF-12 act -0.5.
Screening O=C(O)c1cc(=O)c2ccccc2[nH]1 returned AHR activator 13.7, ssDAF-12 act 1.5*, hgDAF12 agonist 4.6, DAX1 inh-1 3.3, DAX1 inh-2 0.4 and hcDAF-12 act 6.4*.
For Cc1ccc(-c2cc(NC(=O)Cc3c(C)[nH]c4ccccc34)ccc2Nc2cccnc2)cc1 the results were ssDAF-12 act -1.2, hgDAF12 agonist 0.9, DAX1 inh-2 -1.8 and hcDAF-12 act 1.8.
CCCc1cc(C(=O)NCc2ccccc2)no1 was read as AHR activator 1.0, ssDAF-12 act -0.3, hgDAF12 agonist 4.9, DAX1 inh-1 1.1, DAX1 inh-2 2.1 and hcDAF-12 act 1.9.
For c1ccc(CCNc2nc3ccccc3n3nnnc23)cc1 the results were AHR activator 2.0, ssDAF-12 act -1.2, hgDAF12 agonist 1.6, DAX1 inh-1 0.9, DAX1 inh-2 0.4 and hcDAF-12 act 0.6.
`COc1ccc(Cl)c(-c2cc(C(=O)Nc3ccc(F)cc3)[nH]n2)c1` gave ssDAF-12 act -0.6, hgDAF12 agonist 12.4*, DAX1 inh-2 3.2 and hcDAF-12 act 0.6.
O=C(Nc1ccc(F)cc1)c1c(Cl)nc2ccccn12 was read as AHR activator 57.6*, ssDAF-12 act -0.8, hgDAF12 agonist 7.8, DAX1 inh-1 0.5, DAX1 inh-2 0.5 and hcDAF-12 act 2.3.
Screening CCOc1ccccc1NC(=O)c1ccc(C(=O)Nc2ccccc2OCC)nc1 returned AHR activator 72.0*, ssDAF-12 act 0.2, hgDAF12 agonist 5.7, DAX1 inh-1 0.0, DAX1 inh-2 -0.4 and hcDAF-12 act 3.8.
Cc1nc2ccccc2c(=O)n1NC(=O)c1ccc(Cl)cc1 was read as AHR activator 5.1, ssDAF-12 act -1.1, hgDAF12 agonist 5.3, DAX1 inh-1 2.3, DAX1 inh-2 -0.8 and hcDAF-12 act -1.3.
COc1ccc(-c2cc(C(=O)N/N=C/c3ccc(OC)c(COCC(F)(F)C(F)F)c3)c3ccccc3n2)c(OC)c1 was read as AHR activator 21.9, ssDAF-12 act -0.5, hgDAF12 agonist 1.3, DAX1 inh-1 0.7, DAX1 inh-2 -0.2 and hcDAF-12 act -0.8.
`Clc1nc(-c2cccnc2)nc2scc(-c3ccccc3)c12` gave AHR activator 67.8*, ssDAF-12 act -0.4, hgDAF12 agonist 2.7, DAX1 inh-1 0.2, DAX1 inh-2 0.5 and hcDAF-12 act 2.6.
O=[N+]([O-])c1ccc(/C=N/NC(=S)Nc2ccccc2F)o1 was read as AHR activator 9.5, ssDAF-12 act -1.3, hgDAF12 agonist 1.6, DAX1 inh-1 2.2, DAX1 inh-2 -1.6 and hcDAF-12 act 1.3.
`COc1cccc(S(=O)(=O)N(C)C[C@@H]2Oc3ncc(Br)cc3C(=O)N([C@H](C)CO)C[C@@H]2C)c1` gave ssDAF-12 act 1.2*, hgDAF12 agonist -2.9, DAX1 inh-2 0.1 and hcDAF-12 act -1.7.
For Cc1cccc(OCC(=O)N/N=C/c2ccc3c(c2)OCO3)c1 the results were AHR activator 19.0, ssDAF-12 act 1.2*, hgDAF12 agonist 1.4, DAX1 inh-1 -1.4, DAX1 inh-2 -0.2 and hcDAF-12 act 0.0.
For Cn1c(=N)n(CC(=O)c2ccc(F)cc2)c2ccccc21 the results were AHR activator 64.8*, ssDAF-12 act 1.2*, hgDAF12 agonist 11.2*, DAX1 inh-1 -2.4, DAX1 inh-2 0.2 and hcDAF-12 act 12.8*.
CCN1C[C@@H]2[C@@H]3C(=O)N(C)C(=O)[C@@H]3[C@](C)(C1=O)N2C(=O)c1ccc(C)cc1 was read as ssDAF-12 act -1.5, hgDAF12 agonist 1.8, DAX1 inh-1 3.3, DAX1 inh-2 0.4 and hcDAF-12 act -0.3.
CCOC(=O)c1[nH]c2ccccc2c1NC(C)=O was read as AHR activator 32.7, ssDAF-12 act -0.2, hgDAF12 agonist 1.7, DAX1 inh-1 1.1, DAX1 inh-2 0.4 and hcDAF-12 act 3.1.
`O=C(O)CSc1nnc(Cc2cccc3ccccc23)n1-c1cc(C(F)(F)F)cc(C(F)(F)F)c1` gave AHR activator -2.8, ssDAF-12 act -0.9, hgDAF12 agonist -0.7, DAX1 inh-1 5.7*, DAX1 inh-2 -0.1 and hcDAF-12 act 2.2.
Screening COc1cc(NC(=O)COc2ccc(Cl)cc2)ccc1-c1cc2ccccc2oc1=O returned AHR activator 55.2*, ssDAF-12 act -0.9, hgDAF12 agonist 2.0, DAX1 inh-1 -1.4, DAX1 inh-2 0.5 and hcDAF-12 act 0.6.
Screening CN(C)/C=N/c1sc2c(c1C#N)CCCC2 returned AHR activator 9.2, ssDAF-12 act -1.0, hgDAF12 agonist 7.7, DAX1 inh-1 0.5, DAX1 inh-2 1.0 and hcDAF-12 act 0.7.
Screening CCOc1ccc(N(C(C)=O)C2C=CS(=O)(=O)C2)cc1 (stereo not drawn) returned AHR activator -1.1, ssDAF-12 act -1.0, hgDAF12 agonist 2.7, DAX1 inh-1 5.3*, DAX1 inh-2 -0.2 and hcDAF-12 act -0.3.
For COc1ccc(S(=O)(=O)N(C)CC(=O)NCc2ccccn2)cc1 the results were AHR activator 0.0, ssDAF-12 act -0.9, hgDAF12 agonist 1.4, DAX1 inh-1 0.6, DAX1 inh-2 -0.1 and hcDAF-12 act -2.2.
For Cc1ccc(-c2csc(NC(=O)CSc3nc4ccccc4c(=O)n3CCCN(C)C)n2)cc1 the results were AHR activator 3.1, ssDAF-12 act -1.5, hgDAF12 agonist 12.9*, DAX1 inh-1 2.4, DAX1 inh-2 1.1 and hcDAF-12 act 0.8.
`O=C(Nc1cccc(Br)c1)OC1CC2CC1[C@H]1CCCCN1[C@H]2Cc1ccccc1` (stereo partly drawn) gave ssDAF-12 act 0.1, hgDAF12 agonist -2.6, DAX1 inh-2 -0.2 and hcDAF-12 act 1.9.

Assay outcomes: PubChem, The Scripps Research Institute Molecular Screening Center
